This passage reports composite z-score and z-score results from PubChem BioAssay.

The source made the active and inactive calls.

Assay [1] has as its system Plasmodium falciparum Sir2 (PF13_0152, Sir2A). The experiment in a line: pfSir2 binders on small-molecule microarrays, primary screen, biochemical, small-molecule microarray, 635 nm fluorescence (AID 1098).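 Note: score merges spot fluorescence intensity with its signal-to-noise ratio.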 To be noted: small-molecule microarray binding, fluorescence 635 nm; higher = more signal.
A short description of assay [2]: small-molecule microarray binders of probe aDKK1, primary screen, biochemical, biotinylated probe, 635/667 nm fluorescence (AID 1099).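 Note: score merges 667nm spot fluorescence with signal to noise across triplicate slides.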 To be noted: higher = more signal.
A short description of assay [3]: small-molecule microarray binders of probe aCHRDL2, primary screen, biochemical, biotinylated probe, 635/667 nm fluorescence (AID 1100). To be noted: higher = more signal.
Assay [4] can be described thus: splicing luciferase reporter signal modulators, primary screen, spliceosome inhibition project, cell-based, HEK293, splice +/- reporter (AID 1101).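 Note: HEK293 cells carrying a splicing-competent luciferase reporter gene; test concentration not given here.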 To be noted: luminescence, 24 h, higher = more signal, called active from +8 up or from −8 down. For orientation: A reporter such as luciferase makes a cellular process visible.
Assay [5] has as its target Fibroblast growth factor 10 (Homo sapiens) (UniProt O15520). Description: FGF10 binders on small-molecule microarrays, primary screen, biochemical, small-molecule microarray, 635 nm fluorescence (AID 1102). To be noted: FGF10 binding, fluorescence 635 nm, higher = more signal.
The test system of assay [6] is glycogen synthase kinase-3 (GSK3A per assay name; protocol says GSK3B). The experiment in a line: GSK3 binders on small-molecule microarrays, primary screen, biochemical, small-molecule microarray, 635 nm fluorescence, GSK3A (AID 1103). Note: the record names both GSK3A and GSK3B. To be noted: small-molecule microarray binding, fluorescence 635 nm; higher = more signal.
The target of assay [7] is Epidermal growth factor receptor (Homo sapiens) (UniProt P00533). Description: EGFR binders on small-molecule microarrays, primary screen, biochemical, small-molecule microarray, 635 nm fluorescence (AID 1104).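 Note: score merges 667 nm emission intensity with spot signal to noise over triplicate slides.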 To be noted: EGFR binding, higher = more signal.
Epidermal growth factor receptor (Homo sapiens), sequence (P00533 whole entry, looked up): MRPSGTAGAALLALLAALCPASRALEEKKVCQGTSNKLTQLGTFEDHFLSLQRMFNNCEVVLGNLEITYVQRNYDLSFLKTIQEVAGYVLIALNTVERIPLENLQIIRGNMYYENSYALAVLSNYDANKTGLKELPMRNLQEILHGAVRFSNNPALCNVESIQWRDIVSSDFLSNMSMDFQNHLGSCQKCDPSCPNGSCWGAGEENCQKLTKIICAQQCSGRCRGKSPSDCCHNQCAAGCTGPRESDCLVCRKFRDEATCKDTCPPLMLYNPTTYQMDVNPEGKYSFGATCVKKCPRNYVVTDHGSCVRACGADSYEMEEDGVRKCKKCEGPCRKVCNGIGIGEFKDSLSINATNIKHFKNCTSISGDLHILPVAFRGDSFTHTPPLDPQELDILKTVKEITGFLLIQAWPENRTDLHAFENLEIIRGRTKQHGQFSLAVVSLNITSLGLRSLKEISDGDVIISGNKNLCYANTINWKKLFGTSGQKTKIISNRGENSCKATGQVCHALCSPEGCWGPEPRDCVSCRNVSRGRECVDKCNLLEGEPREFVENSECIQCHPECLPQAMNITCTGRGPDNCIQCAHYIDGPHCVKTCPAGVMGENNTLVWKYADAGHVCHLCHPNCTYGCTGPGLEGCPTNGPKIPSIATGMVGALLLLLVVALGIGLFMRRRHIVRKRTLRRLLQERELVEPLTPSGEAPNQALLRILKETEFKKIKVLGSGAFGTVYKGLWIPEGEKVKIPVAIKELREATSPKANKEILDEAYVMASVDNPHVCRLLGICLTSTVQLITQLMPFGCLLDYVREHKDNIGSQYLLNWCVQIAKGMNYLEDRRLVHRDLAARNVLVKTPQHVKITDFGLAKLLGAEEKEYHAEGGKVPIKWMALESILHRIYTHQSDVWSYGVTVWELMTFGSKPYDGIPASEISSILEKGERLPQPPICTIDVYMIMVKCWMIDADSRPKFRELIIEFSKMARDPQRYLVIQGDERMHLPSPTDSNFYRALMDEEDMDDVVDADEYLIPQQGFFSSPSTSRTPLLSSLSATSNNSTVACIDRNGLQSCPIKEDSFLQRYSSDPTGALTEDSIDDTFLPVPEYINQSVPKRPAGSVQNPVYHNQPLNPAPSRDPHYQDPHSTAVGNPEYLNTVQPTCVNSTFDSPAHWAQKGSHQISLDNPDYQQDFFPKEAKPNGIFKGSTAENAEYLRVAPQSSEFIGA
The target in assay [8] is Follistatin-related protein 3 (Homo sapiens) (UniProt O95633). The experiment in a line: FSTL3 binders on small-molecule microarrays, primary screen, biochemical, small-molecule microarray, 635 nm fluorescence (AID 1105).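 Note: score merges emission near 667 nm and signal to noise per printed spot across three slides.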 To be noted: FSTL3 binding, higher = more signal.
Follistatin-related protein 3 (Homo sapiens), sequence (O95633 whole entry, looked up): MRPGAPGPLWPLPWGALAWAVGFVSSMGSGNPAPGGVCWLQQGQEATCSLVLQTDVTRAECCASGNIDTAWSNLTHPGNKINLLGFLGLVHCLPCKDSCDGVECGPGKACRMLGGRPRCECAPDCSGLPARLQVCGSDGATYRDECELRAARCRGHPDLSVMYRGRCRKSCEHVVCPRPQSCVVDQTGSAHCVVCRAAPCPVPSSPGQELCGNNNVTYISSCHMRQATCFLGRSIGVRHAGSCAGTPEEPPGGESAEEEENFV
The target in assay [9] is Dickkopf-related protein 1 (Homo sapiens) (UniProt O94907). Description: DKK1 binders on small-molecule microarrays, primary screen, biochemical, small-molecule microarray, 635 nm fluorescence scan (AID 1106).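 Note: score merges emission near 667 nm with signal to noise over three replicate slides.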 To be noted: DKK1 binding, higher = more signal.
Dickkopf-related protein 1 (Homo sapiens), sequence (O94907 whole entry, looked up): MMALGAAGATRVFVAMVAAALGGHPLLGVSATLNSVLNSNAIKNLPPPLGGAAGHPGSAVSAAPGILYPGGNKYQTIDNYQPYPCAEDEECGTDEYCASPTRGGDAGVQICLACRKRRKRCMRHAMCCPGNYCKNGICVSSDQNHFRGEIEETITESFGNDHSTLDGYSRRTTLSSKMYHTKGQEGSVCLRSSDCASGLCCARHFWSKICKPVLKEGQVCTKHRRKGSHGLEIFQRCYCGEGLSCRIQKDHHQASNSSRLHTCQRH
The test system of assay [10] is Inhibin beta A chain (activin A). Description: INHBA (activin A) binders on microarrays, primary screen, biochemical, small-molecule microarray, 635 nm fluorescence scan (AID 1107).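 Note: mouse activin A protein probed at 4.33 µg/mL on printed slides; score merges bound-protein fluorescence near 667 nm with spot signal-to-noise.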 To be noted: small-molecule microarray binding, higher = more signal.
The test system of assay [11] is Human papillomavirus type 1a protein E7 (residues 44-93). The experiment in a line: HPV1a E7 fragment binders on microarrays, primary screen, biochemical, small-molecule microarray, residues 44-93, 635 nm fluorescence (AID 1108).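 Note: E7 fragment applied at 1 µg/mL in TBST for 1 h at 4 C; score combines spot fluorescence with its signal to noise ratio.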 To be noted: small-molecule microarray binding, fluorescence 635 nm; higher = more signal.
Assay [12] is described as follows: modulators of HCV replicon luciferase signal, primary screen, HCV replication inhibitor project, Huh7 cells, luciferase reporter (AID 1109).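 Note: huh7 hepatoma cells harbouring a luciferase neomycin HCV replicon reporter; luciferase luminescence as measure of HCV replicon replication; test concentration not given here.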 To be noted: 48 h, higher = more signal. For orientation: In antiviral work, replicon cells carry a viral genome segment that copies itself.
In assay [13] the target is Left-right determination factor 2 (Homo sapiens) (UniProt O00292). Description: LEFTY2 binders on small-molecule microarrays, primary screen, biochemical, small-molecule microarray, 635 nm fluorescence scan (AID 1110). To be noted: LEFTY2 binding, higher = more signal.
Left-right determination factor 2 (Homo sapiens), sequence (O00292 whole entry, looked up): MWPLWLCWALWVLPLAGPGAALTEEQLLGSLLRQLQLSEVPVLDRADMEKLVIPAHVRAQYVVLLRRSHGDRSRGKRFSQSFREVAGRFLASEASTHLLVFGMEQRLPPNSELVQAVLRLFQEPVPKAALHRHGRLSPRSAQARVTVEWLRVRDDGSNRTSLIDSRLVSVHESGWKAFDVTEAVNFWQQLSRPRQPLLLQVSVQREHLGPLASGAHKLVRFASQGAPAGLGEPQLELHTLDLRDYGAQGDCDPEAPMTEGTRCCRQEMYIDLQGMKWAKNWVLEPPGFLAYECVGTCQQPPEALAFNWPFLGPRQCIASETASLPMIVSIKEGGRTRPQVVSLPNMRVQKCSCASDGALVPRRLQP
For assay [14], the target named is Calmodulin-1 (Homo sapiens) (UniProt P0DP23). The experiment in a line: CALM1 binders on microarrays, EGTA buffer, profiling panel, biochemical, small-molecule microarray, Cy5-labelled CALM1 (AID 1111).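 Note: labelled calmodulin applied in Tris saline Tween buffer holding calcium plus EGTA and DTT.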 To be noted: Cy5-CALM1 binding fluorescence, higher = more signal.
For assay [15] the target is unchanged. The experiment in a line: calcium-bound CALM1 binders on microarrays, profiling panel, artefact control for SMM control-protein annotation, biochemical, small-molecule microarray, Cy5-labelled CALM1, plus calcium (AID 1112).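 Note: score merges spot fluorescence with signal to noise from triplicate slides.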 To be noted: Cy5-CALM1 binding fluorescence, higher = more signal.
Assay [16] in a line: small-molecule microarray binders of probe aWnt5a, primary screen, biochemical, biotinylated probe, 635/667 nm fluorescence (AID 1113).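 Note: score merges 667 nm fluorescence intensity with signal-to-noise per printed feature.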 To be noted: higher = more signal.
Assay [17] in a line: small-molecule microarray binders of probe aShh, primary screen, biochemical, biotinylated probe, 635/667 nm fluorescence (AID 1114).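 Note: probe is biotin-labelled aShh protein from a stem cell growth factor screen; measures binding of labelled protein to compounds printed on the slide; score merges feature fluorescence at 667 nm with signal-to-noise.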 To be noted: higher = more signal.
A short description of assay [18]: small-molecule microarray binders of probe aNog, primary screen, biochemical, biotinylated probe, 635/667 nm fluorescence (AID 1115).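 Note: probe is biotinylated aNog protein used at 0.15 µg/mL for 1 h at 4 C; z-score combines 667 nm fluorescence of each spot with its signal to noise.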 To be noted: higher = more signal.
Assay [19] deals with Torsin-1A-interacting protein 1 (Homo sapiens) (UniProt Q5JTV8). The experiment in a line: LAP1 binders from COS7 cell lysate, primary screen, small-molecule microarray, 635/667 nm fluorescence (AID 1116). To be noted: COS7-hLAP1 lysate binding, 635 nm fluorescence, higher = more signal.
Torsin-1A-interacting protein 1 (Homo sapiens), sequence (Q5JTV8 whole entry, looked up): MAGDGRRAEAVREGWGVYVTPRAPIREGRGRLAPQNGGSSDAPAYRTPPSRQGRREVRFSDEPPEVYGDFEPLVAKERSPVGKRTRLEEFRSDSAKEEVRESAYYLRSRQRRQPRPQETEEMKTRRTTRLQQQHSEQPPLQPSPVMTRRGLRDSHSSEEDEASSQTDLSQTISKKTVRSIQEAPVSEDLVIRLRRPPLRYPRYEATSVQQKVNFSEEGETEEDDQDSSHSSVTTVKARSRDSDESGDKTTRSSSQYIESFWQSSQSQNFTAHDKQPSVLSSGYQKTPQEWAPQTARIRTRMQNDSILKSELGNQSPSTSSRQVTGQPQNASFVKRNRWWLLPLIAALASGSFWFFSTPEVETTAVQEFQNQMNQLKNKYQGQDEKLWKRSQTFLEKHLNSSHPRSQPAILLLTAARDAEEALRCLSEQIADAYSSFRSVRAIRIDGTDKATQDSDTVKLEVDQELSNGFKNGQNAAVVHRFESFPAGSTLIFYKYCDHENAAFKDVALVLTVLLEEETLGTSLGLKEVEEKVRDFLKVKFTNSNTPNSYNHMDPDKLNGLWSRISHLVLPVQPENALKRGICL
Assay [20] has as its target Alpha-bungarotoxin (Bungarus multicinctus) (UniProt P60615). Description: alpha-bungarotoxin binders on microarray, profiling panel, artefact control for SMM control protein annotation, biochemical, small-molecule microarray, Alexa647 label, 635/667 nm fluorescence (AID 1117). To be noted: alpha-BTX-A647 binding fluorescence, higher = more signal.

Alpha-bungarotoxin (Bungarus multicinctus), sequence (P60615 whole entry, looked up): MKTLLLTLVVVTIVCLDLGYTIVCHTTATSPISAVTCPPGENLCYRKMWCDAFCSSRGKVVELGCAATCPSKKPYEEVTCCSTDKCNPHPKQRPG
Fibroblast growth factor 10 (Homo sapiens), sequence (O15520 whole entry, looked up): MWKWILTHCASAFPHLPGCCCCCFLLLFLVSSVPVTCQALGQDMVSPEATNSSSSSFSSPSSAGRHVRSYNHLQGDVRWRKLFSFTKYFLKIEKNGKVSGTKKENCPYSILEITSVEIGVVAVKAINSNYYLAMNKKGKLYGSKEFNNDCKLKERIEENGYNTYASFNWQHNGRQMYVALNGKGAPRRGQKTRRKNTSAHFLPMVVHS

In the case of `C=C(CCCC)/C(=C/C[C@H](OC(=O)c1ccncc1)c1ccc(OCCO)cc1)c1cc(C(=O)OC)ccc1OC`, the composite z-score was 0.694 in assay [1]; -0.172 in [2]; -0.116 in assay [3]; 0.752 in assay [5]; -0.139 in assay [6]; 0.053 in [7]. The composite z-score was 0.14 in [8]; 0.204 in assay [9]; 1.29 in assay [10]; 1.09 in [11]; 0.318 in assay [13]; 0.226 in assay [14]. The composite z-score in assay [15] was 0.176; in assay [16], 0.0491; in assay [17], 0.216; in assay [18], -0.158; in assay [19], 1.26; in [20], 0.378. For the same compound, the z-score in assay [4] is -1.14 (inactive); in assay [12] it was -2.01.
As to `CN(C)CCCCCCNC(=O)[C@@H]1C[C@@H]2C(=O)N3CCC[C@H]3C(=O)N2[C@@H]1c1ccc(O)cc1`, the composite z-score in [1] was determined as 0.609; in [2] it was 0.381; in [3], 0.234; in assay [5] it was 1.1; in assay [6] it was 1.34; in assay [7], 0.842. The composite z-score in [8] was 1.48; in [9], 1.69; in assay [10] it was 0.254; in assay [11], 1.42; in [13], 1.5; in assay [14] it was -1.95. Moreover, the composite z-score in assay [15] is -1.42; in assay [16] it was -0.062; in [17] it was 0.42; in assay [18] it was -0.364; in [19], 2.23; in [20], 2.36. For the same compound, the results for the z-score in [4] and in assay [12] were -1.51 (inactive) and 1.49, respectively.
Regarding `C=C(CCCC)/C(=C/C[C@@H](OC(C)=O)c1cccc(OCCO)c1)c1cnc2ccccc2c1`, the composite z-score in [1] was 0.462; in [2], -0.14; in assay [3], 0.0854; in [5] it was 1; in assay [6] it was -0.518; in [7], 0.12. Further, the composite z-score was 1.12 in assay [8]; 0.312 in assay [9]; 1.58 in assay [10]; 0.571 in assay [11]; 0.257 in assay [13]; -0.18 in [14]. Moreover, the composite z-score in assay [15] is -0.387; in assay [16], -0.124; in [17], -0.0709; in [18] it was 0.123; in assay [19], 0.314; in assay [20] it was 1.07. Further, the z-score was 1.17 (inactive) in assay [4] and -1.32 in assay [12].
Turning to `CC(=O)Nc1cc(Br)ccc1C(=O)NCc1ccccc1`, the composite z-score in assay [1] is 0.695; in assay [2] it was -0.0601; in assay [3], 0.416; in [5], -0.158; in assay [6], 0.0021; in assay [7], -0.274. Moreover, the composite z-score in [8] is -0.187; in assay [9], -0.221; in assay [10], 0.305; in assay [11] it was 1.09; in assay [13], -0.174; in [14], 0.851. Also, the composite z-score is 0.517 in [15]; -0.0346 in assay [16]; -0.16 in assay [17]; -0.196 in assay [18]; 0.341 in [19]; 0.809 in assay [20]. Also, the z-score is -0.508 (inactive) in assay [4] and -0.0162 in assay [12].
On to `O=C1C2C=CC(C(O)c3c(F)cccc3Cl)N(Nc3ccccc3F)C2C(=O)N1c1ccccc1` (stereo not given), for which the composite z-score was 0.537 in [1]; 0.923 in assay [2]; 1.09 in assay [3]; 1.28 in assay [5]; 0.533 in assay [6]; -0.0195 in assay [7]. The composite z-score in [8] was 0.551; in [9] it was -0.62; in assay [10], 0.87; in [11], 1.43; in [13], -0.165; in [14], 1.24. Also, the composite z-score in assay [15] came out at 0.265; in assay [16] it was 0.0136; in assay [17], 0.701; in assay [18], 0.933; in assay [19], 1.43; in assay [20], 0.543. Moreover, the values for the z-score in [4] and in assay [12] were 1.4 (inactive) and -0.665, respectively.
On to `[N-]=[N+]=NCc1ccccc1[C@@H]1OC(c2ccc(OCCCO)cc2)=N[C@]1(CCS(=O)(=O)c1ccccc1)C(N)=O`, for which the composite z-score in assay [1] is 1.32; in assay [2] it was 0.775; in assay [3], 1.01; in [5] it was 1.6; in assay [6] it was 1.32; in assay [7] it was 0.588. Besides, the composite z-score in [8] came to 1.41; in [9] it was 1.47; in assay [10] it was 1.3; in assay [11], 1.5; in assay [13], 0.767; in assay [14], 0.731. Also, the composite z-score in assay [15] was 0.242; in assay [16], 0.164; in assay [17], 0.5; in [18], 0.769; in [19] it was 1.81; in [20], 2.19. In addition, the figures for the z-score in [4] and in [12] were 0.25 (inactive) and 1.35, respectively.
Regarding `C=CCNC(=O)[C@@H]1[C@H]2C(=O)O[C@H](c3ccccc3)[C@H](c3ccccc3)N2[C@H](c2ccc(OCCO)cc2)[C@@]12C(=O)N(C(=O)OCCOC)c1ccc(C#CCC(C(=O)OC)C(=O)OC)cc12`, the composite z-score in [1] turned out to be 1.32; in assay [2], 0.951; in assay [3], 0.328; in [5], 1.07; in [6], 1.28; in [7], 0.719. For the same compound, the composite z-score is 1.1 in [8]; 1.29 in [9]; -0.0578 in assay [10]; 0.805 in assay [11]; 0.969 in [13]; 1.61 in assay [14]. Besides, the composite z-score in assay [15] is 0.105; in assay [16], -0.0302; in assay [17], 0.199; in [18], 0.804; in assay [19] it was 1.03; in [20] it was 1.26. Besides, the z-score was 1.01 (inactive) in [4] and -1.5 in [12].
With `COC(=O)c1c(CC[C@@H](CO)NC(=O)NCCc2c[nH]c3ccccc23)oc(C(=O)Cc2ccccc2)c1C(=O)OC`, the composite z-score is 0.176 in assay [1]; -0.281 in assay [2]; -0.805 in [3]; 0.48 in [5]; 0.429 in assay [6]; 0.398 in assay [7]. Moreover, the composite z-score in assay [8] is 0.321; in assay [9] it was 0.263; in [10], 0.553; in assay [11], 0.465; in [13], 0.353; in assay [14] it was -0.103. Further, the composite z-score is -0.46 in assay [15]; 0.0657 in [16]; -0.0011 in assay [17]; -0.33 in assay [18]; 0.385 in assay [19]; -0.172 in assay [20]. Further, the z-score is -0.251 (inactive) in assay [4] and -1.16 in assay [12].
